The list is not random: actives were taken first. Their share in the collection is about 1.5%.
Mtb MbtI inh: MbtI salicylate synthase inhibitors, primary screen, biochemical, fluorescence intensity; P9WFX0; purified MbtI enzyme, fluorescence intensity read-out; inhibition, % (test concentration not listed); 100,000 tested, 0.89% active; in the data active = inhibition mostly above about 56%, no sharp cut-off; inactive = mostly below about 77%
PV pol inh: poliovirus RdRp elongation inhibitors, primary screen, biochemical, fluorescence polarization, total intensity; Genome polyprotein (Poliovirus type 1 (strain Mahoney)), P03300; poliovirus polymerase elongation; active compounds read low; % elongation, % (compound at 16.7 µg/mL); 150,000 tested, 0.66% active; AID 588519, 2011; in the data active = % elongation below about 90%
Mtb MenB inh: M. tuberculosis MenB inhibitors, primary screen, biochemical, absorbance; 1,4-dihydroxy-2-naphthoyl-CoA synthase (Mycobacterium tuberculosis (strain ATCC 25618 / …; MenB enzyme assay, absorbance read-out; inhibition, % (no concentration beside the values); 100,000 tested, 0.43% active; in the data active = inhibition above about 21%, passing the limit was not always enough
Target sequence (P9WNP5 whole entry, looked up): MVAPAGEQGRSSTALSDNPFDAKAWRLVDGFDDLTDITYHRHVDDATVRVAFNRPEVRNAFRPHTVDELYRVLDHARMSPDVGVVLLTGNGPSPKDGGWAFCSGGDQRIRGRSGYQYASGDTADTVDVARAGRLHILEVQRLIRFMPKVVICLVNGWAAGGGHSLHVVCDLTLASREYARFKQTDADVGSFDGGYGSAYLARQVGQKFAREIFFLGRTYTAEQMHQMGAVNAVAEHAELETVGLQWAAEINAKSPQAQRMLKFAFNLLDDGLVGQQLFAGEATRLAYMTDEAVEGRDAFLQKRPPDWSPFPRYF
Of the large screens only hits and unclear results are named; the others gave an inactive call.

CCOC(=O)c1c(NCC(=O)N2CCOCC2)sc2c1CC(C)(C)NC2(C)C	none
CNC(=O)Oc1ccc2sc(=O)oc2c1	none (no result: PV pol inh, Mtb MenB inh)
CC(=O)Nc1ccc(C(=O)OCC(=O)N2CCc3ccccc3C2)cc1	none (no result: Mtb MenB inh)
CC12CC(c3cc(Br)cc(Br)c3O1)C(C(=O)c1ccccc1)C(=O)N2 (stereo not given)	none
CCN1CCc2c(sc(=NC(=O)c3ccc(F)cc3)n2C(=O)c2ccc(F)cc2)C1	PV pol inh 65
O=C(COc1ccccc1)Nc1sc2c(c1C(=O)Nc1ccccc1Cl)CCCCC2	none (no result: Mtb MbtI inh, Mtb MenB inh)
COC(=O)c1ccc(N2CCc3cc4ccc(C)cc4nc32)cc1	none
Cc1sc(N)nc1-c1cccs1	none
O=C(Sc1ccc(Cl)cc1)c1ccno1	Mtb MbtI inh 65.2
CC(C)Cc1ccc(CC(=O)O)cc1	PV pol inh 80
CNC(=O)NC(=O)CN1CCCc2cc(C)ccc21	none
O=C(Nc1n[nH]c(=S)s1)c1ccccc1	none
CCOC(=O)C1=C(O)CSC1=Nc1ccccc1	none
CCSC1=C(C#N)C(=O)NC(c2ccc(O)cc2)S1 (stereo not given)	none
Cc1cc2oc(C(=O)N(Cc3ccc(N(C)C)cc3)CC3CCCO3)c(C)c2cc1Cl (stereo not given)	none (no result: Mtb MbtI inh, Mtb MenB inh)
Cc1ccc2nc(SCC(=O)N3CCCCC3)c(C#N)cc2c1	Mtb MenB inh 41
OC(Cc1cccnc1)(c1ccccc1)c1ccccc1	PV pol inh 89
N#Cc1ccc(NC(=O)CCC(=O)c2cccs2)cc1	PV pol inh 83
CCN(CC)c1ccc(C2C(C#N)=C(N)N(c3ccccc3Cl)C3=C2C(=O)CCC3)cc1 (stereo not given)	none
O=C(Nc1c(C(=O)N2CCN(c3ccccc3)CC2)oc2ccccc12)c1ccc(Br)o1	none (no result: Mtb MbtI inh, Mtb MenB inh)
O=C(CC(NC(c1ccccc1)c1ccccc1)C(=O)O)c1ccc(Cl)cc1 (stereo not given)	Mtb MenB inh 72 (no result: Mtb MbtI inh)
O=C(CSc1nc(-c2ccccc2)cs1)NCCCN1CCCC1=O	none
CCO/C=C1/C(=O)N(C)C(=O)c2ccccc21	none
Cc1nc(CC(=O)N/N=C/c2ccc(CSC(F)F)o2)cs1	none
N#CC1=C(S)NC(=O)C(C#N)C12CCCCC2 (stereo not given)	Mtb MbtI inh 91
Cc1cccc(NC(=O)Nc2cccc(C)c2)c1	none
CC(C)CNc1nc2ccccc2s1	none (no result: Mtb MenB inh)
Cc1ccc(N2C(=O)CC(c3ccccc3F)C3=C2COC3=O)cc1Cl (stereo not given)	none (no result: Mtb MbtI inh, Mtb MenB inh)
Cc1nnc2sc(-c3cccc(NC(=O)c4cccc(F)c4)c3)nn12	none
Cc1ccc(NCC#N)cc1	none (no result: Mtb MenB inh)
CCN(CC)C(=O)c1sc(NC(=S)N(C)Cc2cn(CC)nc2C)c(C(=O)OC)c1C	none
C=CCn1cn[nH]c1=S	Mtb MbtI inh 61
CC(=O)Oc1ccc(N2C(=O)C3C4C=CC(C(OC(C)=O)OC(C)=O)(O4)C3C2=O)cc1 (stereo not given)	none (no result: Mtb MbtI inh)
COc1cc(/C=C2\SC(=O)NC2=S)ccc1O	Mtb MbtI inh 79
O=C(CC(Nc1ccccc1)C(=O)O)c1ccccc1 (stereo not given)	none
CCOC(=O)CCN1C(=O)c2ccccc2C1=O	none
O=C(c1ccccc1)c1ccccc1NC(=O)c1ccccc1C(=O)O	none (no result: Mtb MbtI inh, Mtb MenB inh)
CN1C2CCC1CC(NC1CCCCC1)C2 (stereo not given)	PV pol inh 80 (no result: Mtb MbtI inh)
OC(COc1ccc2cc(Br)ccc2c1)Cn1cccn1 (stereo not given)	Mtb MenB inh 28 (no result: Mtb MbtI inh)
CN(C)c1ccc(/C=C2\C(=O)N(c3ccccc3)N=C2C(=O)O)cc1	none
CCOC(=O)c1c(-c2cccs2)csc1NC(=O)c1ccccc1	none
O=C(/C=C/c1ccccc1)ON1C(=O)CCC1=O	PV pol inh 35 (no result: Mtb MbtI inh)
C=CCN(CC=C)S(=O)(=O)c1ccc(/C(O)=C(/C#N)c2nc3ccccc3[nH]2)cc1	none
O=C(CC1Sc2ncnn2C1=O)Nc1ccc(Br)cc1 (stereo not given)	Mtb MbtI inh 99 (no result: PV pol inh, Mtb MenB inh)
COc1cc(-c2nnc(-c3ccc(N4CCOCC4)cc3)o2)cc(OC)c1OC	none
c1ccc2c(c1)nc(NC1CCCC1)c1nncn12	none
O=C(CSc1nnnn1C1CCCC1)N(c1ccccc1)C1CCCCC1	none
Cn1c(SCC(=O)N(c2ccccc2)C2CCCCC2)nc2cc(S(N)(=O)=O)ccc21	PV pol inh 79
O=C1CN(Cc2nc3ccc(Cl)cc3n2CCO)c2ccccc2N1	none
O=c1[nH]c(=S)[nH]c(O)c1-c1ccccc1	Mtb MbtI inh 85
CNc1ccc(O)cc1	Mtb MbtI inh 101, PV pol inh 59 (no result: Mtb MenB inh)
CN(C)C=NC(=S)c1sccc1CSc1ccc(Cl)cc1	Mtb MbtI inh 74
O=C(Cc1cccc2ccccc12)N(Cc1nnc(-c2ccccc2Cl)o1)C1CC1	none
O=C(Nc1nc(-c2cccnc2)cs1)C1CCCC1	none
COc1cc(OC)c(Nc2c3c(nc4nc(-c5cccs5)nn24)CCCC3)cc1Cl	none (no result: Mtb MbtI inh, Mtb MenB inh)
N#CSC(C#N)Cc1ccc(Cl)c(Cl)c1 (stereo not given)	Mtb MbtI inh 89 (no result: Mtb MenB inh)
CCCCNC(=O)CN1CCN(Cc2cccc(OCC)c2OC)CC1	PV pol inh 88
Cc1ccc(OC(=O)c2cc(-c3ccc4c(c3)OCCO4)on2)cc1C	none (no result: Mtb MbtI inh, Mtb MenB inh)
O=C1CC(NC23CC4CC(CC(C4)C2)C3)C(=O)N1Cc1ccc2c(c1)OCO2 (stereo not given)	none
O=C(COC(=O)/C=C/c1ccccc1)Nc1c(F)cccc1F	none (no result: Mtb MenB inh)
CCNc1ncnc2c1nnn2C	none (no result: Mtb MbtI inh, Mtb MenB inh)
O=C(O)c1cccc(N2C(=O)CSC2c2ccccc2)c1 (stereo not given)	none
CCc1ccc(C(=O)Nc2ccc(Br)cn2)cc1	none
COC1(NS(=O)(=O)c2ccc(C)cc2)C(C)=CC(=O)C=C1C	Mtb MbtI inh 93.7 (no result: PV pol inh, Mtb MenB inh)
CCN=c1scc(C)n1/N=C/c1ccc2c(c1)OCCO2	none
COc1cccc(N(Cc2nnc3n2CCCCC3)C(=O)Nc2ccccc2)c1	none (no result: Mtb MbtI inh, Mtb MenB inh)
CC1=CC(=NC(=O)c2ccco2)C(C)=CC1=O	Mtb MbtI inh 100
CCOC(=O)c1cc(C)[nH]c(=S)c1C#N	none (no result: Mtb MbtI inh)
CCOC(=O)c1c(NC(=S)Nn2cnnc2)sc2c1CCCCCC2	Mtb MbtI inh 89
CCN(CC)S(=O)(=O)c1ccc2c(c1)CCCN2	none
CCNc1nc(NCC)n2c(SCC(=O)Nc3ccc(CC)cc3)nnc2n1	Mtb MbtI inh 86.8
C=Cc1ccc2c(ccn2C(C)=O)c1	none
CCN(C(=O)c1cc2c(=O)n3cccc(C)c3nc2s1)c1ccc(OC)cc1	none
CCC(=O)n1nc(-c2ccco2)nc1SC	Mtb MbtI inh 54
CC(C)OCCCNC(=O)CCCN1C(=O)CCn2nc(-c3cccn3C)cc21	none (no result: Mtb MbtI inh, Mtb MenB inh)
COc1ccc(CC(=O)Nc2nccs2)cc1OC	none (no result: Mtb MbtI inh)
CC(OC(=O)C1=COCCO1)C(=O)Nc1ccccc1C#N (stereo not given)	none
Cc1cc(C(=O)OCc2ccc(Br)cc2)c(C)o1	none
CC(C)(C)NCC(O)c1ccccc1Cl (stereo not given)	Mtb MenB inh 55
CC1=C/C(=N\S(=O)(=O)c2ccccc2)C=CC1=O	Mtb MbtI inh 101
Cc1occc1-c1nnc2sc(-c3cccc(F)c3)nn12	Mtb MbtI inh 95
CSCCN1C(=O)NC2(CCC(C)CC2)C1=O (stereo not given)	none
COC(=O)c1cc(C)sc1N	Mtb MbtI inh 95
COc1ccccc1NS(=O)(=O)c1cccc(Cl)c1	none
O=C1c2ccccc2C(=O)N1Cc1ccccc1	none (no result: PV pol inh, Mtb MenB inh)
CC(C)c1ccc(C(=O)CCN(C)C)cc1	none (no result: Mtb MbtI inh)
